The full data set covers some 8,800 targets. This sample favours those with a hit. About 0.5% of all pairs of compound and target were hits. Values without a mark were called inactive.
Legend:
Experiment in all cases: log2 fold change, soluble protein after heating vs DMSO (PISA); higher = thermal stabilisation; K562 lysate, 10 uM; active = over 0.2 and 3.5 SD of the protein, either way, in both replicates (recomputed)
[1] = compound: NCC(=O)Nc1ccc(-n2nc(C(F)(F)F)cc2-c2ccc3c(ccc4ccccc43)c2)cc1
Summary of the method: (§1)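 Soluble protein was defined as the supernatant remaining after 21,000xg for 90 min, following pooling of heated aliquots and adjustment to 0.5% NP-40 at 4°C. Before that, crude K562 extract at 1 mg/mL protein in PBS pH 7.4 with 1 mM MgCl2 was treated with 10 μM compound for 30 min and heated for 3 min across 48°C-58°C. Quantification used TMTpro 16plex LC-MS/MS with channel sums equalised, and values are log-two fold changes in thermal stability relative to solvent controls from duplicates.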

[2] = compound: O=C(CCCCCCC(=O)Nc1ccccc1)NO [vorinostat]
Summary of the method: as §1

[3] = compound: O=C(O)c1ccc2c(c1)nc(Nc1cccc(Cl)c1)c1ccncc12 [silmitasertib]
Summary of the method: as §1

[4] = compound: O=C1NC(=O)C(c2cnc3ccccn23)=C1c1cn2c3c(cc(F)cc13)CN(C(=O)N1CCCCC1)CC2
Summary of the method: as §1

[5] = compound: c1cn2cc(-c3ccc4cn[nH]c4c3)nc(Nc3ccc(N4CCOCC4)cc3)c2n1 [entospletinib]
Summary of the method: as §1

UniProt Q6NXE6, sequence (Q6NXE6 whole entry, looked up): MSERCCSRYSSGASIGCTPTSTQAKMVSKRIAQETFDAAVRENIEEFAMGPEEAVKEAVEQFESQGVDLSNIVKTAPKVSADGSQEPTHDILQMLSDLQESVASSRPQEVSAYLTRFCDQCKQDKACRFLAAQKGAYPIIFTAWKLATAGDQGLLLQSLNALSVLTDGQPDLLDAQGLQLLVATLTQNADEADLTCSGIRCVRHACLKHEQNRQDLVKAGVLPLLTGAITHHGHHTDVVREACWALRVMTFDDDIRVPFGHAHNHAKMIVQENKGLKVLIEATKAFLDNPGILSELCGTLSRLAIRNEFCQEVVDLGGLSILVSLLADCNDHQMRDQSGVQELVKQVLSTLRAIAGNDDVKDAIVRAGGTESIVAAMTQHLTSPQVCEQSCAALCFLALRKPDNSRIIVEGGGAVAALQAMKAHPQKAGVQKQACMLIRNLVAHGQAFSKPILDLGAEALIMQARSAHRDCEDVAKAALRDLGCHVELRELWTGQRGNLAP
UniProt P14621, sequence (P14621 whole entry, looked up): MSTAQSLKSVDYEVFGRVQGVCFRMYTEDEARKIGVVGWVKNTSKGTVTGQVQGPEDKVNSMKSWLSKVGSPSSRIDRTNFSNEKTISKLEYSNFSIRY
UniProt O43865, sequence (O43865 whole entry, looked up): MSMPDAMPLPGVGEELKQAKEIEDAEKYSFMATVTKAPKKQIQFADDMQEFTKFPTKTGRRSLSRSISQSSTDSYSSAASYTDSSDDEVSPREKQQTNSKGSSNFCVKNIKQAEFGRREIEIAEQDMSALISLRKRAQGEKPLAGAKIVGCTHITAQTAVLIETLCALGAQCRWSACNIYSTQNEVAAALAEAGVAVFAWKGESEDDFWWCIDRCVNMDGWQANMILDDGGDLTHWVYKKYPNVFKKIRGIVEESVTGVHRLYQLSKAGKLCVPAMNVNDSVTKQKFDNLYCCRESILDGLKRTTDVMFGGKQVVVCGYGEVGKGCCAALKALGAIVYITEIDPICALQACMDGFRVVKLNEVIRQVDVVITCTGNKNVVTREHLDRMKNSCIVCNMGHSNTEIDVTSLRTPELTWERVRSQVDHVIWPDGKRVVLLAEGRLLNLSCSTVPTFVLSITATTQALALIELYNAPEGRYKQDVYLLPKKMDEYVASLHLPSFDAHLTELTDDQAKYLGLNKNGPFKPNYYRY
UniProt Q5VST6, sequence (Q5VST6 whole entry, looked up): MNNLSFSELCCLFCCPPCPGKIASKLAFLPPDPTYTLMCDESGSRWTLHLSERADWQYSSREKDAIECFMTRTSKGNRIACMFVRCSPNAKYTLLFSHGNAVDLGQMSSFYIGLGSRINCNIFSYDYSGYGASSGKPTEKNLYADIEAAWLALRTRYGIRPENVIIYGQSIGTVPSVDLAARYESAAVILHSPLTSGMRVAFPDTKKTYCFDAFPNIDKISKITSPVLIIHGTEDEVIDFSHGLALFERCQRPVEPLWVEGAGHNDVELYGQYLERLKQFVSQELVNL
UniProt Q8NFV4, sequence (Q8NFV4 whole entry, looked up): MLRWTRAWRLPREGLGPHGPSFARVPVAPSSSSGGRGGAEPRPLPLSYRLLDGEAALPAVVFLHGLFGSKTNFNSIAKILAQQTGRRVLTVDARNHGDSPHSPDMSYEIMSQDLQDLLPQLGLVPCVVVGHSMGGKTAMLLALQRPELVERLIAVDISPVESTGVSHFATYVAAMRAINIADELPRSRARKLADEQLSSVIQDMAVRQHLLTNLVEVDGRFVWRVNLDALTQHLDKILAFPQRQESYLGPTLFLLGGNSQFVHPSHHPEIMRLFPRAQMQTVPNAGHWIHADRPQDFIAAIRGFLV
UniProt O43823, sequence (O43823 whole entry, looked up): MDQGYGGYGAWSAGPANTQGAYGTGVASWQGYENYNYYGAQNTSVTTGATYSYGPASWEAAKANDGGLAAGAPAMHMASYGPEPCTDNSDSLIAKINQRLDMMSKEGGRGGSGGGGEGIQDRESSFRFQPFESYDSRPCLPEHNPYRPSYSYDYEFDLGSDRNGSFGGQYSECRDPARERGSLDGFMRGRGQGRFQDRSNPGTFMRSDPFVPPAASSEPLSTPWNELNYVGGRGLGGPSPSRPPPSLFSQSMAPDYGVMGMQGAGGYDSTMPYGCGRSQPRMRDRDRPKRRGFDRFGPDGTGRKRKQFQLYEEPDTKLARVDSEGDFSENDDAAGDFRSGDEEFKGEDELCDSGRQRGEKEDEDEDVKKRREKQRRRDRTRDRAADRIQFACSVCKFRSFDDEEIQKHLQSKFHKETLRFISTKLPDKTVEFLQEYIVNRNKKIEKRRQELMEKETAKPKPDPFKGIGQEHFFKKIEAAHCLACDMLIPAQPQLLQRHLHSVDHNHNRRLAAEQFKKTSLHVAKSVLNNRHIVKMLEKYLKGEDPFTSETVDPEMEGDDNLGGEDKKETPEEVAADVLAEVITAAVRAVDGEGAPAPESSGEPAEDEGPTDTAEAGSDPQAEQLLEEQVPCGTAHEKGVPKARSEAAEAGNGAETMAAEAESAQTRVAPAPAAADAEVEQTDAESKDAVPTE
UniProt P27695, sequence (P27695 whole entry, looked up): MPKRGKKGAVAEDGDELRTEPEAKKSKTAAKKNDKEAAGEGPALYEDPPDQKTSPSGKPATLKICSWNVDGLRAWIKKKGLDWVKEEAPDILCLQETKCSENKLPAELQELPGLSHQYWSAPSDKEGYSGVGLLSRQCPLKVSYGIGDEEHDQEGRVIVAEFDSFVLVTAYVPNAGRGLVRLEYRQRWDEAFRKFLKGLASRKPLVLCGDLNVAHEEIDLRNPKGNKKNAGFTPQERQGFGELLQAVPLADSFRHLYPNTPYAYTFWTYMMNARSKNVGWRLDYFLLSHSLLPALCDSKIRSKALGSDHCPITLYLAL
UniProt Q9BTT0, sequence (Q9BTT0 whole entry, looked up): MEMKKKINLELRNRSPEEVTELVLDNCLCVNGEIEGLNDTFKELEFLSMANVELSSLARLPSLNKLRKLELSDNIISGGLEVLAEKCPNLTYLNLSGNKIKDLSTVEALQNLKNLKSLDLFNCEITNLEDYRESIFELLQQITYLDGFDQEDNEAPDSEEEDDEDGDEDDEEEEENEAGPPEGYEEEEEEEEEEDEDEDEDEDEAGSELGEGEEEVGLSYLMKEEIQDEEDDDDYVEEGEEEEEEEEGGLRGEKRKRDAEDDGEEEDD
UniProt Q15067, sequence (Q15067 whole entry, looked up): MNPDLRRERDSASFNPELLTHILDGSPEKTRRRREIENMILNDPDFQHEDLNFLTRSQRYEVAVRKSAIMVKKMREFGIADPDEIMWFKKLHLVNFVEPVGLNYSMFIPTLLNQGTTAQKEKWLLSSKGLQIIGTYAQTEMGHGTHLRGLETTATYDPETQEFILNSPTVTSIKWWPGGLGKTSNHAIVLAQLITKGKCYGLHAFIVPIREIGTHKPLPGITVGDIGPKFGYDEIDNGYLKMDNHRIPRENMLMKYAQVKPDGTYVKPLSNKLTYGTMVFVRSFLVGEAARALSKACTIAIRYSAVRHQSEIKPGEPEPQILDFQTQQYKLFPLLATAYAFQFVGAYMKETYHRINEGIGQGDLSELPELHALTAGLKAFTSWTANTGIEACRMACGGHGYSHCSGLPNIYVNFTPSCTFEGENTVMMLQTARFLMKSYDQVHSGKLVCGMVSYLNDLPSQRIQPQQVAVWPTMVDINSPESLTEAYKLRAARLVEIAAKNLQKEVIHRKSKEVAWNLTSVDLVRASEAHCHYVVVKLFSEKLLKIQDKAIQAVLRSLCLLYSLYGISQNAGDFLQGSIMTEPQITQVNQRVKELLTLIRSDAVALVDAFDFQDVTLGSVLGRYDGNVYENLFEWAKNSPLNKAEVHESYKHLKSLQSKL
UniProt Q92685, sequence (Q92685 whole entry, looked up): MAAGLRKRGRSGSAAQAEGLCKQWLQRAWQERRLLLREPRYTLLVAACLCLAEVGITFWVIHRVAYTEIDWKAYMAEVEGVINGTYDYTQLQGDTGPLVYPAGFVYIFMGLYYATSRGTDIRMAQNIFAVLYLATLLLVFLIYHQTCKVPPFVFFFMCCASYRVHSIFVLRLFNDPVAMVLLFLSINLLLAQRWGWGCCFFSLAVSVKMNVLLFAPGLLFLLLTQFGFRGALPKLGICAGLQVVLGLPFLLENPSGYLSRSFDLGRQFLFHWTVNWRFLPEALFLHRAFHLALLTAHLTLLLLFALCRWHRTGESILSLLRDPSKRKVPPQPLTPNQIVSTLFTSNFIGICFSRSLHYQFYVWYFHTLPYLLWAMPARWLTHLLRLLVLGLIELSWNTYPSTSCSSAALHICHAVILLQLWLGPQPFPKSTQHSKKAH
UniProt P40616, sequence (P40616 whole entry, looked up): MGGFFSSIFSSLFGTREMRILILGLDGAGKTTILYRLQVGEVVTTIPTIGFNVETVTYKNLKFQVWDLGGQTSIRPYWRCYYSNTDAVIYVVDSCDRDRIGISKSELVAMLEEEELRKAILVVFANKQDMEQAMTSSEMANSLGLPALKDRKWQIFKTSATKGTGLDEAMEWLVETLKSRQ
UniProt P07311, sequence (P07311 whole entry, looked up): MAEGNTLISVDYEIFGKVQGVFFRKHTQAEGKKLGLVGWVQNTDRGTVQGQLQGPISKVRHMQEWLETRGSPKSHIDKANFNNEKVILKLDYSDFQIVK
UniProt Q8N6T3, sequence (Q8N6T3 whole entry, looked up): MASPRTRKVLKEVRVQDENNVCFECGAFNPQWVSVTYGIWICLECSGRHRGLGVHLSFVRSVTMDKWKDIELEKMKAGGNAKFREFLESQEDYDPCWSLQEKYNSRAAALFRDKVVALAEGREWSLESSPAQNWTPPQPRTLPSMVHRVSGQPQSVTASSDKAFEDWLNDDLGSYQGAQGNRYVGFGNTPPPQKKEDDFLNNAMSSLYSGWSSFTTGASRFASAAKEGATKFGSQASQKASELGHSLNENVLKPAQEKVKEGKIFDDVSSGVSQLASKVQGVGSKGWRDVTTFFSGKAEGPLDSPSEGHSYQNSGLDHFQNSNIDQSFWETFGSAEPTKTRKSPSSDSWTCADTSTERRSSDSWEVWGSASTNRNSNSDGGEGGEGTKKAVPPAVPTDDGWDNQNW

| Target | log2 fold change [1] | log2 fold change [2] | log2 fold change [3] | log2 fold change [4] | log2 fold change [5] |
| --- | --- | --- | --- | --- | --- |
| ARFGAP1 (UniProt Q8N6T3) | 0.063 | 0.253 | -0.066 | -0.12 | 0.038 |
| ACYP2 (UniProt P14621) | 0.066 | 0.147 | -0.081 | 0.012 |  |
| ARHGAP6 (UniProt O43182) | 0.058 | -0.346 (active) | 0.089 | 0.025 | 0.004 |
| APOB (UniProt P04114) | 0.063 | 0.154 | 0.007 | -0.012 | 0.05 |
| ALDH6A1 (UniProt Q02252) | -0.041 | -0.046 | 0.042 | 0.096 | 0.035 |
| AP3D1 isoform 2 (UniProt O14617) | 0.179 | -0.738 (active) | 0.02 |  |  |
| ABHD17B (UniProt Q5VST6) | 0.096 | 0.219 | -0.021 | 0.032 | 0.2 |
| ACYP1 (UniProt P07311) | -0.015 | 0.127 | -0.028 | -0.002 | 0.008 |
| AGO4 (UniProt Q9HCK5) | -0.007 | 0.09 | -0.018 | -0.006 | -0.013 |
| APEX1 (UniProt P27695) | 0.007 | -0.15 | 0.026 | -0.001 | -0.002 |
| ALG3 (UniProt Q92685) | -0.107 | 0.461 (active) | 0.285 | -0.157 | -0.01 |
| ARMC6 (UniProt Q6NXE6) | -0.011 | -0.422 (active) | 0.02 | -0.006 | 0.011 |
| ASPH (UniProt Q12797) | 0 | 0.131 | -0.008 | 0.029 | -0.016 |
| AKAP8 (UniProt O43823) | 0.047 | -0.095 | 0.019 | 0.023 | -0.046 |
| ARL1 (UniProt P40616) | 0.017 | -0.293 (active) | -0.048 | 0.027 | 0.034 |
| ARL13B (UniProt Q3SXY8) | 0.01 | -0.186 | -0.024 | -0.064 |  |
| ABHD11 (UniProt Q8NFV4) | -0.001 | 0.195 | 0.324 (active) | 0.003 | 0.05 |
| AGL (UniProt P35573) | 0 | -0.275 (active) | 0.035 | 0.001 | -0.018 |
| ACACA isoform 4 (UniProt Q13085) | -0.003 | -0.449 (active) | 0.016 | -0.003 | 0.027 |
| ACOX1 isoform 2 (UniProt Q15067) | 0.009 | 0.09 | 0.009 | 0.04 | -0.012 |
| ANP32E (UniProt Q9BTT0) | 0.021 | 0.217 | -0.029 | -0.011 | 0.012 |
| ACSL1 (UniProt P33121) | -0.092 | -0.221 (active) | 0.138 | -0.031 | -0.027 |
| ACTG1 (UniProt I3L4N8) | -0.131 | 0.358 | -0.043 | 0.082 | 0.098 |
| AHCYL1 (UniProt O43865) | 0.021 | -0.287 (active) | -0.021 | 0.045 | -0.03 |
| ANKRD10 (UniProt Q9NXR5) | 0 | -0.589 (active) | 0.037 | -0.066 |  |
